# Hits are enriched below; roughly 11% of the tested compounds scored in any of these assays.
# hNpr1 antagonist: human Npr1 receptor antagonism | HEK293 hNpr1 GloSensor cGMP, ANP-stimulated luminescence | Potency, µM (highest dose often 46.3 µM), without a hit: at the top dose activity change, negative = inhibition, usual class: inhibitors | 1.6% of 76,000 active; calls by dose curve; also: nearly all actives have a fitted effect of over 60% in size
#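 HEK293 cells stably expressing human Npr1 and cGMP GloSensor pGS-40F, loaded 2 h with 2% GloSensor reagent, given compound 30 min at room temperature. Luminescence read before and 20 min after 0.1 nM hNppA.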
# HEK293 tox: kills HEK 293 cells; Potency, µM (series often up to 115 µM), for the others: top-dose activity change, negative = cytotoxicity, actives largely listed as inhibitors; AID 1345083; HEK 293 viability, ATP luminescence (CellTiter-Glo), 48-72 h; 6.6% of 94,000 active; also: nearly all actives have a fitted effect of over 60% in size
#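 CellTiter-Glo luminescence (cellular ATP) was read after 48 or 72 hr of compound exposure at 37 degree Celsius. Cells were HEK 293 plated at 250 cells/well.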
# FLuc inh: inhibitors of firefly (Photinus pyralis) luciferase. purified P. pyralis luciferase, luminescence, biochemical. 2.5% of 76,000 active. P08659. Potency, µM (series often up to 115 µM), usual class: inhibitors. AID 1347043; also: nearly all actives have a fitted effect of over 65% in size
# Target sequence (P08659 whole entry, looked up): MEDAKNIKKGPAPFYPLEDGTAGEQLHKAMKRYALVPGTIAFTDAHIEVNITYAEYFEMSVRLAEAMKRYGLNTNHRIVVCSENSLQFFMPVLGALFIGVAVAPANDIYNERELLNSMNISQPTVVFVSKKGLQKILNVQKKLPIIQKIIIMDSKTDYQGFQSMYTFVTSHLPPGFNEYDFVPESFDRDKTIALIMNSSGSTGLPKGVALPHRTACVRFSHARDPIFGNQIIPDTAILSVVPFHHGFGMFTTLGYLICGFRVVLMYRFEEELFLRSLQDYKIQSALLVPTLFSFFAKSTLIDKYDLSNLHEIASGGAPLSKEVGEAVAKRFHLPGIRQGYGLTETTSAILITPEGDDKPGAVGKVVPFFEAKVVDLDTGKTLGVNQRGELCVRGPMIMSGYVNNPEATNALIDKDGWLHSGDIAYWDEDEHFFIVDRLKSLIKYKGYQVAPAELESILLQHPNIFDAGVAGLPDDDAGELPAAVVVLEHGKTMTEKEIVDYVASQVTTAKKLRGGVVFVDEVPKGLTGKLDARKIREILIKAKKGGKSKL
#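 Purified 10nM P. pyralis luciferase with 10uM D-luciferin and 10uM ATP in 50mM Tris acetate pH 7.5, 10mM Mg acetate, 0.01% Tween-20, 0.05% BSA. qHTS titration; luminescence read by CCD imager.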
# 3T3 cytotox: cytotoxic compounds in NIH 3T3 cells | 4.3% of 94,000 active | NIH 3T3 viability, CellTiter-Glo ATP luminescence, 48-72 h | AID 1345082 | Potency, µM (titrated, usually from 96.7 µM), for the others: at the top dose activity change, negative = cytotoxicity, actives largely listed as inhibitors; also: nearly all actives have a fitted effect of over 55% in size
#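 Luminescent ATP readout (CellTiter-Glo, 10 min RT) after 48 or 72 hr compound exposure of NIH 3T3 cells seeded at 400 cells/well in 1536-well format; quantitative HTS.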
# An asterisk follows results filed as active; i = inactive; ? = inconclusive; nt = no result shown; [ ] = dose if it differs, or a comment. Unless noted, calls follow the shape of the dose curve; as a rule, active = well fitted curve in the direction sought with a large enough effect; inconclusive = small, poorly fitted or top-dose-only effect, or another doubt; inactive = no such curve, though single readings can be large; an effect the other way counts as inactive or inconclusive. % is scaled to controls: 0 for no effect and ±100 for the full control effect; potency is read from the fitted curve at half-maximal effect.
SMILES,hNpr1 antagonist,HEK293 tox,FLuc inh,3T3 cytotox
COc1cc2c(cc1OCc1ccccc1)N(C(=O)CC(C)C)CC21CCN(C)CC1,4.0%[70.6 µM],100µM*,i,50.1µM*
COc1cc2c(cc1-c1cccnc1OC)NC(=O)C21CCN(C(C)=O)CC1,-6.6%[70.6 µM],-31.0%[172 µM],i,?
COc1ccc(-c2cc([C@H]3CN4CC[C@H]3C[C@@H]4CNC(=O)NCc3ccccc3)n(C)n2)cc1,-3.0%,?,i,?
c1ccc(Nc2cc3c(cn2)CN(CC2CC2)CCN3)cc1,4.4%[70.6 µM],35.5µM*,35.5µM*,?
COc1cc2c(cc1OCc1ccccc1)NC(=O)C21CCN(CC2CC2)CC1,-1.3%[70.6 µM],39.8µM*,?,31.6µM*
COc1cc2c(cc1OC1CCCC1)NC(=O)C21CCN(c2cnccn2)CC1,-16.2%[70.6 µM],89.1µM*,i,?
CC(=O)NC[C@H]1C[C@@H]2CCN1C[C@@H]2c1cc(-c2cccs2)nc(C)n1,-13.7%[70.6 µM],?,i,?
O=C1Nc2ccccc2C12CCN(CC1CC1)CC2,nt,-6.0%[230 µM],nt,1.0%[174 µM]
CN1CCN(C(=O)Cc2c[nH]c3ncc(-c4ccnn4C)cc23)CC1,2.6%[70.6 µM],-11.4%[172 µM],i,100µM*
CCOC(=O)[C@H]1CN(C(=O)NCc2ccccc2)[C@]2(C)C(=O)N(CCOC)c3ccccc3[C@H]12,nt,-5.1%[57.5 µM],nt,?
C=C[C@H]1CN2CC[C@H]1C[C@@H]2CNS(=O)(=O)Cc1ccccc1,1.6%[70.6 µM],i,i,4.2%[174 µM]
O=C(O)C1=NOC2CN(Cc3cccc(Br)n3)CC12 (stereo not given),nt,3.0%,nt,i
COc1cc2c(cc1OCc1ccccc1)N([S+](=O)([O-])c1cccc3cccnc13)CC21CCN(C)CC1,-15.6%,25.1µM*,i,17.8µM*
COc1ccc(S(=O)(=O)NC[C@H]2C[C@@H]3CCN2C[C@@H]3CN2CCC(Cc3ccccc3)CC2)cc1,-15.9%,?,i,12.6µM*
C=C[C@H]1CN2CC[C@H]1C[C@@H]2CNCc1ccc(SC)cc1,-4.7%[70.6 µM],89.1µM*,i,?
O=C1NC2(CCN(Cc3cccnc3)C2)COc2ccccc21 (stereo not given),5.6%[70.6 µM],79.4µM*,i,35.5µM*
CNCc1cccnc1,nt,3.0%[230 µM],nt,i
Cc1nc(-c2ccccc2)cc([C@H]2CN3CC[C@H]2C[C@@H]3CNC(=O)c2cccs2)n1,-3.0%[70.6 µM],70.8µM*,i,?
COc1cc2c(cc1OC1CCCC1)NC(=O)C21CCN(c2ncc(C(C)C)cn2)CC1,-1.9%[70.6 µM],?,i,?
CC(C)CCN(C1CCNCC1)C1CCOCC1,2.5%,-15.1%,i,-2.8%
CC(=O)NC[C@H]1C[C@@H]2CCN1C[C@@H]2c1cc(-c2ccc3ccccc3c2)nn1C,2.5%[70.6 µM],56.2µM*,?,31.6µM*
CCc1cnc(N2CCC3(CC2)C(=O)Nc2cc(Oc4ccccc4)c(OC)cc23)nc1,-16.1%[70.6 µM],44.7µM*,i,39.8µM*
CC(=O)Nc1ccc(S(=O)(=O)N2C[C@@H]3C[C@H](C2)c2c(-c4cccs4)ccc(=O)n2C3)cc1,-3.7%,-1.7%,i,-21.8%
COc1cc2c(cc1OCC1CC1)NC(=O)C21CCN(Cc2nccs2)CC1,-11.7%[70.6 µM],?,i,?
COc1cc2c(cc1OC1CCCC1)NC(=O)C21CCN(Cc2nccn2C)CC1,5.7%[70.6 µM],?,i,-14.3%[138 µM]
SMILES,hNpr1 antagonist,HEK293 tox,FLuc inh,3T3 cytotox
CCOC(=O)[C@H]1CN(C(=O)Cc2ccccc2)[C@]2(C)C(=O)N(CCOC(C)=O)c3ccccc3[C@H]12,nt,?,nt,-21.9%[46.1 µM]
Cc1ccc(S(=O)(=O)NC[C@H]2C[C@@H]3CCN2C[C@@H]3CN(C)CCc2ccccn2)cc1,-2.5%,?,i,-14.3%
CCOC(=O)[C@H]1CN(C(=O)c2ccc(Cl)cc2)[C@]2(C)C(=O)N(CCOC(C)=O)c3ccccc3[C@H]12,nt,?,nt,-24.2%[46.1 µM]
Cc1ncsc1CN1CC(CO)C2(CCNCC2)C1 (stereo not given),8.4%,-9.0%,i,-11.7%
O=C(Nc1ccc2n(c1=O)C[C@H]1C[C@@H]2CN(CC2CCCCC2)C1)C1CCCCC1,-21.9%[70.6 µM],56.2µM*,i,?
Cc1ccc(-n2cccc2CC(=O)N2CCN(C3CCN(C)CC3)CC2)cc1,-0.3%,-24.9%,i,-16.6%
CN1CCN(C(=O)Cc2c[nH]c3ncc(-c4ccc(CO)cc4)cc23)CC1,-0.1%[70.6 µM],?,i,25.1µM*
CC[C@H]1CN2CC[C@H]1C[C@@H]2CNC(=O)Nc1ccc(Oc2ccccc2)cc1,-8.4%[70.6 µM],25.1µM*,i,28.2µM*
COCC(=O)NC[C@H]1C[C@@H]2CCN1C[C@@H]2c1cc(-c2ccccc2)nc(C)n1,2.8%[70.6 µM],-27.8%[172 µM],i,?
COc1cc2c(cc1OCc1ccncc1)NC(=O)C21CCN(CC2CC2)CC1,6.2%[70.6 µM],-22.7%[172 µM],i,100µM*
O=S(=O)(NC[C@H]1C[C@@H]2CCN1C[C@@H]2CN1CCc2ccccc21)c1ccccc1,-13.8%[70.6 µM],56.2µM*,i,56.2µM*
CCCCOC(=O)N1C[C@H](C(=O)OCC)[C@H]2c3ccccc3NC(=O)[C@]21C,nt,?,nt,-17.7%[46.1 µM]
Cc1nc(-c2cccs2)cc([C@H]2CN3CC[C@H]2C[C@@H]3CNC(=O)c2ccc(N(C)C)cc2)n1,0.7%,35.5µM*,i,22.4µM*
Cc1cc(CN2CCC3(CC2)C(=O)Nc2ccccc23)no1,nt,-5.5%[172 µM],nt,-9.1%[138 µM]
COc1cc2c(cc1OCc1ccncc1)NC(=O)C21CCN(c2ccccn2)CC1,-27.1%[70.6 µM],?,i,?
COc1ccccc1NC(=O)Nc1ccc2n(c1=O)C[C@H]1C[C@@H]2CN(C(=O)C(=O)O)C1,-1.1%[70.6 µM],-1.1%[172 µM],i,-0.1%[174 µM]
COc1ncccc1-c1cnc2[nH]cc(CC(=O)N3CCN(C)CC3)c2c1,3.4%[70.6 µM],-24.6%[172 µM],i,?
CC(=O)c1cccc(NC(=O)NC[C@H]2C[C@@H]3CCN2C[C@@H]3c2cc(-c3cccs3)nc(C)n2)c1,-2.0%,22.4µM*,i,31.6µM*
COc1cc2c(cc1OC1CCCC1)NC(=O)C21CCN(c2ncc(F)cn2)CC1,-4.8%[70.6 µM],89.1µM*,i,89.1µM*
COc1ccc(S(=O)(=O)NC[C@H]2C[C@@H]3CCN2C[C@@H]3CN2CCOCC2)cc1,-2.2%[70.6 µM],0.2%[172 µM],i,-1.2%[174 µM]
Cc1cccc([C@H]2C[C@@H](O)[C@@H](O)[C@@H]2NCC2CCCC2)c1,-28.3%[70.6 µM],50.1µM*,i,89.1µM*
COc1cc2c(cc1OCc1ccccc1)NC(=O)C21CCN(Cc2ccccn2)CC1,5.3%[70.6 µM],79.4µM*,i,89.1µM*
O=S(=O)(NC[C@H]1C[C@@H]2CCN1C[C@@H]2CN1CCCC1)c1ccc(Cl)cc1,-1.2%[70.6 µM],?,i,79.4µM*

# Assay outcomes from PubChem BioAssay.
